# Data: PubChem BioAssay (EPA / NIEHS)
# Records with an inconclusive call do not appear. A structure can be active in one record and inactive in another. Active and inactive are the calls of the source. Rule for the calls, unless noted: active = hit-call score of the fitted dose curve at least 0.9, where 1 is the maximum; inactive = score below 0.9.
# Key:
# [1] = read-out: Interleukin 17A (IL17A), IL17A (gene 3605); experiment: BSK_BT_xIL17A: BioMAP Diversity Plus: BT Assay for Interleukin 17A (IL17A) Biomarker Activity (AID 2284229); details: primary human B cells with PBMC
# Method in brief: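 Co-culture of human B cells and PBMC, dosed for 24 h in 96-well format. Secreted IL-17A measured with Luminex xMAP; gain-direction fitting against DMSO as baseline.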
# [2] = read-out: Tumor necrosis factor (Homo sapiens) (UniProt P01375); experiment: BSK_BT_xTNFa: BioMAP Diversity Plus: BT Assay for Tumor necrosis factor alpha (TNF-alpha) Biomarker Activity (AID 2284230); details: primary human B cells with PBMC
# Method in brief: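 Human primary co-culture of B cells and peripheral blood mononuclear cells; TNF-alpha in supernatant, 24 h post-dose, Luminex multiplex; DMSO = baseline.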
# [3] = read-out: Vascular cell adhesion molecule 1 (VCAM1), VCAM1 (gene 7412); experiment: BSK_MyoF_VCAM1: BioMAP Diversity Plus: MyoF Assay for Vascular cell adhesion molecule 1 (VCAM1) Biomarker Activity (AID 2284231); details: primary human lung fibroblasts
# Method in brief: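 Primary human lung fibroblasts (BioMAP MyoF system) dosed with chemical, VCAM-1 measured by ELISA 24 hours later. Fitted in the positive direction against DMSO; parallel SRB staining assessed cytotoxicity.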
# [4] = UKN4_HCS_LUHMES_cell_viability: Viability Assessment in the University of Konstanz (UKN) Leist Lab Neurite Outgrowth Assay in human LUHMES cells (UKN4) (AID 2284232)
# Method in brief: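 Human dopaminergic-model LUHMES neurons were exposed to chemicals for 24 h after a 2-day differentiation. Viability was scored by imaging Hoechst H-33342 staining, with activity fitted in both directions relative to DMSO controls.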
# [5] = CCTE_Mundy_HCI_Cortical_NOG_NeuronCount: CCTE's Neurite Outgrowth Assay in rat cortical cells for Neuron Count, Mundy Lab (AID 2284236; active = hit-call score of the fitted dose curve at least 0.9, where 1 is the maximum;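 note: neurons counted by imaging betaIII-tubulin and Hoechst stained cortical cells; cells exposed to compound for about 48 hours before fixation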)
# Method in brief: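 Read-out: neuron number by high-content imaging of betaIII-tubulin (Alexa Fluor-488) and Hoechst-labelled rat primary cortical cells.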
# [6] = CCTE_Mundy_HCI_Cortical_NOG_BPCount: CCTE's Neurite Outgrowth Assay in rat cortical cells for Branch Point Count, Mundy Lab (AID 2284237);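 for AC50: branch points counted about two days after chemical exposure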
# Method in brief: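 Measured 50.33 h after dosing, this morphology endpoint uses rat primary cortical cultures labelled for betaIII-tubulin. Branch points are quantified by high-content imaging, with DMSO as negative control and baseline.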
# [7] = read-out: Collagen I, COL1A1 (gene 1277); experiment: BSK_MyoF_CollagenI: BioMAP Diversity Plus: MyoF Assay for Collagen I Biomarker Activity (AID 2284238); details: primary human lung fibroblasts
# Method in brief: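 Primary human lung fibroblasts (MyoF system) treated 24 h; Collagen I quantified by ELISA and fitted in positive direction against DMSO. Parallel SRB total-protein staining assessed overt cytotoxicity.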
# [8] = TAMU_HCS_1.5hr_SingleDonor1434_Cytotoxicity: Cytotoxicity Assessment using High-content Screening (HCS) Fluorescent Imaging for the Texas A&M University (TAMU) 1.5-hr Human Induced Pluripotent Stem Cell (iPSC)-derived Cardiotoxicity Assay (AID 2284234; active = hit-call score of the fitted dose curve at least 0.9, where 1 is the maximum)
# Method in brief: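 Human iPSC-derived cardiomyocytes dosed at 0.2, 1, 10, 100 uM final (0.5% DMSO) for 90 min at 37 C. Hoechst 33342-stained nuclei counted by 10x high-content imaging; POD is EC10, a 10% drop in total cell count versus DMSO.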
# [9] = UKN2_HCS_IMR90_cell_viability: Viability Assessment in the University of Konstanz (UKN) Leist Lab Neural Crest Cell Migration Assay in human induced IMR90 Pluripotent Stem Cells (UKN2) (AID 2284233);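 note: viability of neural crest cells differentiated from IMR90 iPSC measured by calcein-AM fluorescence imaging; cells exposed to compound for 24 h after a 24 h migration phase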
# Method in brief: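 Neural crest cells derived from IMR90 iPSC migrate into a stopper-free zone for 24 h in EGF/FGF medium, then are exposed to compound for 24 h. Viability assessed by calcein-AM and Hoechst staining with high-content imaging, fitted bidirectionally versus DMSO.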
# [10] = TAMU_PeakParms_SingleDonor1434_QT: Texas A&M University (TAMU) 1.5-hr Human Induced Pluripotent Stem Cell (iPSC)-derived Cardiomyocytes Calcium (Ca+2) Flux Assay for Cardiotoxicity: QT (decay-rise ratio) (AID 2284235; active = hit-call score of the fitted dose curve at least 0.9, where 1 is the maximum)
# Method in brief: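 iPSC-derived cardiomyocytes (single donor 1434) dosed at 0.2, 1, 10, 100 uM final in 0.5% DMSO, 90 min at 37C. Ca2+ flux fluorescence decay/rise ratio; EC05 (5% increase versus DMSO) as POD, excluding beat-arrest and severe-notch data.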
# Sequence of Tumor necrosis factor (Homo sapiens) (P01375 whole entry, looked up): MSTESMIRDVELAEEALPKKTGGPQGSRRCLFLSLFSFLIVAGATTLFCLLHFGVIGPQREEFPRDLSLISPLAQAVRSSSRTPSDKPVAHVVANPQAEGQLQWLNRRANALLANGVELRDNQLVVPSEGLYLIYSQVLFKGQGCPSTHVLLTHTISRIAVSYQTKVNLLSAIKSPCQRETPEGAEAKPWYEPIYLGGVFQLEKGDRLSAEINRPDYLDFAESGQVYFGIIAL
structure (smiles),measurement,setting,value
O=S(=O)(O)C(F)(F)C(F)(F)C(F)(F)C(F)(F)C(F)(F)C(F)(F)C(F)(F)C(F)(F)F,outcome,[1],inactive
same,outcome,[2],inactive
same,outcome,[3],inactive
same,AC50,[4],20.4 µM (active)
same,outcome,[5],inactive
same,outcome,[6],inactive
same,outcome,[7],inactive
CCOCN(C(=O)CCl)c1c(C)cccc1CC,AC50,[8],81.6 µM (active)
O=C(O)C(F)(F)C(F)(F)C(F)(F)C(F)(F)C(F)(F)C(F)(F)C(F)(F)F,outcome,[1],inactive
same,AC50,[2],5.95 µM (active)
same,outcome,[2],inactive
same,outcome,[3],inactive
same,AC50,[4],89.4 µM (active)
same,outcome,[9],inactive
same,outcome,[5],inactive
same,outcome,[6],inactive
same,outcome,[7],inactive
CC1(c2ccc(Oc3ccccc3)cc2)OC(=O)N(Nc2ccccc2)C1=O (configuration not stated),outcome,[9],inactive
same,AC50,[5],23.8 µM (active)
same,AC50,[6],50 µM (active)
CC1(C)C(C=C(Cl)Cl)C1C(=O)OC(C#N)c1ccc(F)c(Oc2ccccc2)c1 (configuration not stated),outcome,[9],inactive
same,AC50,[5],49.9 µM (active)
same,outcome,[5],inactive
same,AC50,[6],63.1 µM (active)
same,outcome,[6],inactive
CC[C@H](C)[C@H]1O[C@]2(C=C[C@@H]1C)C[C@@H]1C[C@@H](C/C=C(\C)[C@@H](O[C@H]3C[C@H](OC)[C@@H](O[C@H]4C[C@H](OC)[C@@H](O)[C@H](C)O4)[C@H](C)O3)[C@@H](C)/C=C/C=C3\CO[C@@H]4[C@H](O)C(C)=C[C@@H](C(=O)O1)[C@]34O)O2 (tested in a mixture with another compound),AC50,[9],7.09 µM (active)
same,AC50,[5],13.3 µM (active)
same,AC50,[6],8.26 µM (active)
COP(=S)(OC)Oc1ccc([N+](=O)[O-])cc1,outcome,[4],inactive
same,AC50,[5],2.98 µM (active)
same,AC50,[6],23.2 µM (active)
O=S1OCC2C(CO1)C1(Cl)C(Cl)=C(Cl)C2(Cl)C1(Cl)Cl (configuration not stated),AC50,[4],18.7 µM (active)
same,AC50,[9],14.8 µM (active)
same,outcome,[8],inactive
same,outcome,[10],inactive
same,AC50,[5],25.2 µM (active)
same,AC50,[6],21.4 µM (active)
